The source of these data is PubChem BioAssay (NCATS).

What all share (assay): Primary qHTS to identify gynecologic anti-cancer compounds using libraries of approved drugs and bioactive compounds (AID 1345084); also: nearly all actives have a fitted effect of over 55% in size
(In general: In qHTS, concentration-response curves come from the screen itself.)

The test system of one test is CASKI. As to conditions: Gynecologic cancer cell panel viability, ATPlite luminescence, 48 h; series mostly up to 57.5 µM. The method in brief: (§1)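 Luminescence from the ATPlite ATP-monitoring reagent indicates viable cell number; lower signal means cytotoxicity. Cells received compound 16 h after seeding and were exposed for 48 h across five concentrations.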
For another test, the system named is Es-2. As to conditions: Gynecologic cancer cell panel viability, ATPlite luminescence, 48 h; series mostly up to 57.5 µM. The gist of the method:
as §1
(Cellular ATP, detected with luciferase, serves as a proxy for viable cell number.)

Another test has as its system HeLa. As to conditions: Gynecologic cancer cell panel viability, ATPlite luminescence, 48 h; series mostly up to 57.5 µM. The gist of the method:
as §1

The next test concerns Hek293T. The settings on record: Gynecologic cancer cell panel viability, ATPlite luminescence, 48 h, control line for the selectivity index; series mostly up to 57.5 µM. The method in brief: as §1
The test system of the next test is JEG-3. The settings on record: Gynecologic cancer cell panel viability, ATPlite luminescence, 48 h; series mostly up to 57.5 µM. The gist of the method: as §1
For a further test, the system named is PA-1. The settings on record: Gynecologic cancer cell panel viability, ATPlite luminescence, 48 h; series mostly up to 57.5 µM. The gist of the method: as §1
The test system of a further test is SKOV3. As to conditions: Gynecologic cancer cell panel viability, ATPlite luminescence, 48 h; series mostly up to 57.5 µM. The method in brief:
as §1

The next test has as its system Tov-21-G. As to conditions: Gynecologic cancer cell panel viability, ATPlite luminescence, 48 h; series mostly up to 57.5 µM. The method in brief: as §1
The test system of another test is Tov112D. As to conditions: Gynecologic cancer cell panel viability, ATPlite luminescence, 48 h; series mostly up to 57.5 µM. The gist of the method:
as §1

The subject of another test is OV90. As to conditions: Gynecologic cancer cell panel viability, ATPlite luminescence, 48 h; series mostly up to 57.5 µM. The gist of the method:
as §1

Inconclusive results are not listed. Activity calls are given as the source filed them. Calls follow the shape of the dose curve; as a rule, active = well fitted cell-killing curve with a large enough effect; inconclusive = small, poorly fitted or top-dose-only effect, or effect the other way; inactive = flat fitted curve, though single readings scatter.
Potency is read from the fitted curve at half-maximal effect.

In the case of `C=CCOc1cc(Cl)ccc1C(=O)NCCN(CC)CC`, the Potency result in the test with CASKI, with Es-2, with HeLa, with Hek293T, with JEG-3 and in the test with PA-1 was “inactive” in each case. In addition, the Potency entry in the test on SKOV3, in the test with Tov-21-G and with Tov112D was “inactive” throughout.
As to `CN(C)CCOC1=Cc2ccccc2Sc2ccc(Cl)cc21`, the Potency result in the test with CASKI, in the test on Es-2, in the test on HeLa, with Hek293T, in the test on JEG-3 and in the test with PA-1 was “inactive” each time. The Potency result in the test on SKOV3, with Tov-21-G and in the test on Tov112D was “inactive” throughout.
For `C/C(=N\O)[C@@H](C)NCC(C)(C)CN[C@H](C)/C(C)=N/O`, the Potency result with CASKI, with Es-2, with HeLa, in the test on Hek293T, in the test on JEG-3 and in the test on PA-1 was “inactive” in each case. Besides, the Potency result in the test with SKOV3, with Tov-21-G and with Tov112D was “inactive” throughout.
With `CN1[C@@H]2CC[C@H]1CC(NC(=O)n1c(=O)[nH]c3ccccc31)C2` (stereo not given in full), the Potency entry in the test on CASKI, with Es-2, with HeLa, in the test with Hek293T, with JEG-3 and in the test with PA-1 was “inactive” in each case. For the same compound, the Potency result in the test on SKOV3, with Tov-21-G and in the test with Tov112D was “inactive” in each case.
`CCC(CN)=C(c1ccccc1)c1ccccc1`: the Potency result in the test on CASKI, in the test on Es-2, in the test on HeLa, with Hek293T, with JEG-3 and with PA-1 was “inactive” in each case. Moreover, the Potency entry in the test with SKOV3, with Tov-21-G and with Tov112D was “inactive” each time.
As to `O=C(c1ccco1)N1CCNCC1`, the Potency entry in the test on CASKI, in the test with Es-2, in the test with HeLa, in the test on Hek293T, in the test with JEG-3 and with PA-1 was “inactive” each time. In addition, the Potency entry with SKOV3, in the test with Tov-21-G and in the test with Tov112D was “inactive” throughout.
Turning to `CN1N=C(C(N)=O)CCC1=O`, the Potency entry in the test with CASKI, in the test with Es-2, in the test with HeLa, in the test on Hek293T, in the test on JEG-3 and with OV90 was “inactive” throughout. In addition, the Potency result in the test on Tov-21-G and in the test on Tov112D was “inactive” in each case.
On to `C[C@H]1C[C@H]2[C@@H]3CCC4=CC(=O)C=C[C@]4(C)[C@H]3C(=O)C[C@]2(C)[C@@]1(O)C(=O)CO`, for which the Potency result in the test on CASKI, in the test on Es-2, in the test on HeLa, with Hek293T, with JEG-3 and in the test with PA-1 was “inactive” in each case. Further, the Potency entry in the test on SKOV3, in the test on Tov-21-G and in the test with Tov112D was “inactive” throughout.
Consider `N#C/C(=C1/SC[C@@H](c2ccc(Cl)cc2Cl)S1)n1ccnc1`, for which the Potency entry in the test on CASKI, in the test on Es-2, in the test on HeLa, in the test with Hek293T, in the test on JEG-3 and in the test on PA-1 was “inactive” throughout. Besides, the Potency entry in the test on SKOV3, in the test with Tov-21-G and in the test with Tov112D was “inactive” each time.
As for `CN(C)c1cc2c(Nc3ccc4c(cnn4Cc4ccccc4)c3)ncnc2cn1`, the Potency result in the test on CASKI, in the test on Es-2, with HeLa, with Hek293T, with JEG-3 and in the test with OV90 was “inactive” each time. In addition, the Potency entry in the test with SKOV3, with Tov-21-G and in the test with Tov112D was “inactive” in each case.
For the compound `Nc1ccc(C(=O)OCC(O)CO)cc1` (stereo not given), the Potency result in the test with CASKI, in the test on Es-2, in the test on HeLa, with Hek293T, in the test on JEG-3 and in the test with OV90 was “inactive” throughout. For the same compound, the Potency entry with SKOV3, in the test with Tov-21-G and with Tov112D was “inactive” throughout.
`OC(CCCN1CCCCC1)(c1ccccc1)c1ccccc1`: the Potency result in the test on CASKI, with Es-2, in the test on HeLa, in the test with Hek293T, in the test with JEG-3 and with PA-1 was “inactive” in each case. The Potency entry in the test on SKOV3, with Tov-21-G and in the test with Tov112D was “inactive” throughout.
For the compound `CCN1C(=O)c2ccccc2C1Nc1ccc(OCCN2CCCCC2)cc1` (stereo not given), the Potency result in the test on CASKI, with Es-2, in the test on HeLa, in the test on Hek293T, in the test with JEG-3 and in the test with PA-1 was “inactive” each time. Besides, the Potency result in the test with SKOV3, in the test on Tov-21-G and in the test on Tov112D was “inactive” each time.
In the case of `CC(=O)/C=C/C=C1/C2CCC(C2)C1(C)C` (stereo not given), the Potency result in the test with CASKI, in the test on Es-2, with HeLa, in the test with Hek293T, with JEG-3 and in the test on OV90 was “inactive” throughout. For the same compound, the Potency entry in the test on SKOV3, with Tov-21-G and with Tov112D was “inactive” in each case.
On to `O=C(Nc1ccc(S(=O)(=O)N2CCOCC2)cc1)c1cc(Cl)ccc1NS(=O)(=O)c1ccc(Cl)s1`, for which the Potency result in the test with CASKI, in the test with Es-2, in the test on HeLa, in the test on Hek293T, with JEG-3 and in the test with OV90 was “inactive” throughout. For the same compound, the Potency entry in the test on SKOV3, in the test on Tov-21-G and in the test on Tov112D was “inactive” in each case.
Regarding `NC(=O)NS(=O)(=O)c1ccc(Cl)cc1`, the Potency result with CASKI, in the test with Es-2, in the test with HeLa, with Hek293T, in the test on JEG-3 and in the test with OV90 was “inactive” throughout. For the same compound, the Potency entry in the test with PA-1, in the test with Tov-21-G and in the test on Tov112D was “inactive” throughout.
Consider `OCCc1ccccc1`, for which the Potency entry with CASKI, in the test on Es-2, with HeLa, in the test on Hek293T, in the test with JEG-3 and in the test on PA-1 was “inactive” throughout. Also, the Potency result with SKOV3, in the test with Tov-21-G and in the test with Tov112D was “inactive” throughout.
On to `Cc1ccc2ccc(Cl)cc2n1`, for which the Potency entry in the test with CASKI, in the test with Es-2, in the test with HeLa, with Hek293T, with JEG-3 and with OV90 was “inactive” each time. Moreover, the Potency entry in the test on PA-1, with Tov-21-G and in the test on Tov112D was “inactive” in each case.
Regarding `OCCOCCN1CCN(C(c2ccccc2)c2ccc(Cl)cc2)CC1` (stereo not given), the Potency entry in the test on CASKI, in the test with Es-2, with HeLa, in the test with Hek293T, in the test on JEG-3 and in the test with PA-1 was “inactive” in each case. Besides, the Potency result in the test on SKOV3, in the test with Tov-21-G and in the test with Tov112D was “inactive” each time.
In the case of `C[N+]1(CC2COC(c3ccccc3)(c3ccccc3)O2)CCCCC1` (stereo not given), the Potency entry with CASKI, with Es-2, with HeLa, with Hek293T, with JEG-3 and with PA-1 was “inactive” in each case. Also, the Potency entry with Tov-21-G and with Tov112D was “inactive” in each case.
Regarding `CCCC(=O)c1cc(O)c(O)cc1O`, the Potency result in the test with CASKI, in the test on Es-2, with HeLa, in the test with Hek293T, with JEG-3 and in the test on OV90 was “inactive” throughout. Besides, the Potency entry with Tov-21-G and in the test with Tov112D was “inactive” in each case.
In the case of `NC(=O)NC1N=C([O][Al])NC1=O` (stereo not given), the Potency result with CASKI, with Es-2, in the test on HeLa, with Hek293T, with JEG-3 and in the test with OV90 was “inactive” throughout. Besides, the Potency entry in the test with SKOV3, in the test with Tov-21-G and in the test on Tov112D was “inactive” throughout.
Turning to `CCOC(=O)N1CCC(n2c(=O)[nH]c3cc(Cl)ccc32)CC1`, the Potency entry in the test with CASKI, in the test on Es-2, in the test on HeLa, in the test with PA-1, in the test on Tov-21-G and in the test on Tov112D was “inactive” each time.
As for `CCOC(=O)N1CCC(Nc2ccc(Cl)cc2N)CC1`, the Potency entry in the test on CASKI, in the test with Es-2, with HeLa, in the test on Hek293T, in the test with JEG-3 and with SKOV3 was “inactive” each time. Besides, the Potency entry in the test with Tov-21-G and in the test with Tov112D was “inactive” throughout.
For the compound `O=C(Oc1ccccc1)c1cccc(C(=O)Oc2ccccc2)c1`, the Potency entry with CASKI, in the test with Es-2, in the test with HeLa, in the test with JEG-3, in the test on OV90 and with PA-1 was “inactive” each time. Moreover, the Potency result in the test with SKOV3, in the test with Tov-21-G and in the test on Tov112D was “inactive” each time.
For the compound `Cc1cc2nc3ccc(=[N+](C)C)cc-3sc2cc1N`, the Potency is 12.6 µM (active) in the test with CASKI; 14.1 µM (active) with Es-2; 14.1 µM (active) with Hek293T; 22.4 µM (active) in the test on OV90; 3.55 µM (active) with PA-1; 35.5 µM (active) in the test on SKOV3. Further, the Potency was 28.2 µM (active) in the test on Tov-21-G and 12.6 µM (active) in the test with Tov112D.
Consider `O=c1[nH]c2ccccc2c(=O)n1CCCl`, for which the Potency result with CASKI, with Es-2, in the test with Hek293T, in the test on JEG-3, in the test with OV90 and in the test on PA-1 was “inactive” throughout. The Potency entry with SKOV3, in the test on Tov-21-G and in the test on Tov112D was “inactive” in each case.
